Reference: article PMC6451091, “NextPBM: a platform to study cell-specific transcription factor binding and cooperativity”
Over roughly 3,700 sequences, “z-score” has its median near 4; the highest 2% begin near 8.4. What follows is part of a selection rich in the highest values, with near analogues and random picks from the rest.

What was measured:
PU.1 (IVT) [1] = molecular target: PU.1 (IVT) (UniProt P17947 1-270); experiment: protein-binding microarray (PBM); 20 mM HEPES pH 7.9, 100 mM NaCl, 1 mM DTT, 0.2 mg/mL BSA, 0.02% Triton X-100, 2% milk, 0.4 mg/mL salmon testes DNA; 1 h; temperature not stated; high values mean tight binding; conditions: dsDNA, one strand shown
Procedure, shortened: (§1)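 Untagged full-length PU.1 was produced by coupled human in vitro transcription/translation and incubated for 1 h on custom double-stranded DNA microarrays in HEPES pH 7.9 containing 100 mM NaCl, 2% milk and salmon testes DNA. Each array carried 20-bp genomic sites and single-nucleotide variants, with 10 probes per site (5 per orientation). Bound protein was detected with anti-PU.1 followed by a fluorescent secondary antibody. Binding values are z-scores calculated from scanned fluorescence after linear-regression normalisation.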

PU.1 (IVT) [2] = molecular target: PU.1 (IVT) (UniProt P17947 1-270); experiment: as above; conditions: dsDNA, one strand shown; remark: listed apart in the source
Procedure, shortened: as §1

Sequence	binding signal (PU.1 (IVT) [1])	binding signal (PU.1 (IVT) [2])
GCCTAGCACAGAAAGAGGAAGAGAAACTAGTGCTAGGTCTTGATTCGCTTGACGCTGCTG	4.62 z-score	–
GCCTAGCACAGAAAGAGGAAGTGATTGAAGTGCTAGGTCTTGATTCGCTTGACGCTGCTG	8.32 z-score	–
GCCTAGCACAGAAAGAGGAAGACTAGTGTGTGCTAGGTCTTGATTCGCTTGACGCTGCTG	–	3.78 z-score
GCCTAGCACAGAAAGAGGAAGTGATGTTAGTGCTAGGTCTTGATTCGCTTGACGCTGCTG	8.46 z-score	–
GCCTAGCACAGAAAGAGGAAGTGGGTGTTGTGCTAGGTCTTGATTCGCTTGACGCTGCTG	8 z-score	–
GCCTAGCACAGAAAGAGGAAGTGACTCAGGTGCTAGGTCTTGATTCGCTTGACGCTGCTG	8.06 z-score	–
GCCTAGCACAGAAGAAGGAAGTGAAAGAAGTGCTAGGTCTTGATTCGCTTGACGCTGCTG	–	4.5 z-score
GCCTAGCACAGAAAGAGGAAGTGTTTATAGTGCTAGGTCTTGATTCGCTTGACGCTGCTG	8.43 z-score	–
GCCTAGCACAGAAAGAGGAAGTGAAGCTAGTGCTAGGTCTTGATTCGCTTGACGCTGCTG	8.64 z-score	–
GCCTAGCACTCCAGGAGGAACTGAAAGCTGTGCTAGGTCTTGATTCGCTTGACGCTGCTG	1.74 z-score	–
GCCTAGCACAAAAAGAGGAAATGATTTACGTGCTAGGTCTTGATTCGCTTGACGCTGCTG	6.97 z-score	–
GCCTAGCACGAAAACAGGAACTGCAAATAGTGCTAGGTCTTGATTCGCTTGACGCTGCTG	–	6 z-score
GCCTAGCACGGAAAGAGGAAGTCAAACTAGTGCTAGGTCTTGATTCGCTTGACGCTGCTG	7.68 z-score	–
GCCTAGCACAAAAAGAGGAAGTCAAACAAGTGCTAGGTCTTGATTCGCTTGACGCTGCTG	8.71 z-score	–
GCCTAGCACAAAAAGAGGAAGTCAAACTAGTGCTAGGTCTTGATTCGCTTGACGCTGCTG	8.48 z-score	–
GCCTAGCACAAAAAGAGGAAGAGAAACTAGTGCTAGGTCTTGATTCGCTTGACGCTGCTG	5.79 z-score	–
GCCTAGCACAAAAAGAGGAAGGGAAACTAGTGCTAGGTCTTGATTCGCTTGACGCTGCTG	5.12 z-score	–
GCCTAGCACAAAAACAGGAAGTCAAAGGAGTGCTAGGTCTTGATTCGCTTGACGCTGCTG	7.11 z-score	–
GCCTAGCACAGAAAGAGGAAGTCAAAACAGTGCTAGGTCTTGATTCGCTTGACGCTGCTG	7.68 z-score	–
GCCTAGCACGAAAAGAGGAAGTCAAACTAGTGCTAGGTCTTGATTCGCTTGACGCTGCTG	8.35 z-score	–
GCCTAGCACGAAAAGAGGAAGTCAAACGAGTGCTAGGTCTTGATTCGCTTGACGCTGCTG	8.02 z-score	–

Sequence	binding signal (PU.1 (IVT) [1])	binding signal (PU.1 (IVT) [2])
GCCTAGCACAAAAAAAGGAAGTCCTTGTGGTGCTAGGTCTTGATTCGCTTGACGCTGCTG	–	6.48 z-score
GCCTAGCACTTGGTCAGGAAGTGAAACTGGTGCTAGGTCTTGATTCGCTTGACGCTGCTG	–	1.38 z-score
GCCTAGCACAGAAAGAGGAAGTCACAAGGGTGCTAGGTCTTGATTCGCTTGACGCTGCTG	7.68 z-score	–
GCCTAGCACGAAAGAGGGAAGTGAAAGTCGTGCTAGGTCTTGATTCGCTTGACGCTGCTG	–	5.25 z-score
GCCTAGCACGATATGAGGAACTGAAAGCTGTGCTAGGTCTTGATTCGCTTGACGCTGCTG	–	4.06 z-score
GCCTAGCACAATAAAGGGAAGTGACTGCTGTGCTAGGTCTTGATTCGCTTGACGCTGCTG	–	5.43 z-score
GCCTAGCACAAAAAAAGGAACGGGCTAGAGTGCTAGGTCTTGATTCGCTTGACGCTGCTG	1.48 z-score	–
GCCTAGCACAAAAAGAGGAAATGAAAAGAGTGCTAGGTCTTGATTCGCTTGACGCTGCTG	–	6.67 z-score
GCCTAGCACAGAAAGAGGAACTGACTGACGTGCTAGGTCTTGATTCGCTTGACGCTGCTG	–	6.61 z-score
GCCTAGCACTGAAAAGGGAAGTGAGGAAGGTGCTAGGTCTTGATTCGCTTGACGCTGCTG	–	5.34 z-score
GCCTAGCACAAAAAGAGGAAGTAGAGAACGTGCTAGGTCTTGATTCGCTTGACGCTGCTG	8.97 z-score	–
GCCTAGCACAAAAAGAGGAAGTAAAAGACGTGCTAGGTCTTGATTCGCTTGACGCTGCTG	8.93 z-score	–
GCCTAGCACGAGAAGAGGAAGTAGAACAAGTGCTAGGTCTTGATTCGCTTGACGCTGCTG	–	6.62 z-score
GCCTAGCACACGAAGAGGAAGTAAAAGGCGTGCTAGGTCTTGATTCGCTTGACGCTGCTG	–	6.54 z-score
GCCTAGCACAAAAAAAGGAAGTGGTAAACGTGCTAGGTCTTGATTCGCTTGACGCTGCTG	–	6.51 z-score
GCCTAGCACAAAAAGAGGAAGGGAGTAGAGTGCTAGGTCTTGATTCGCTTGACGCTGCTG	–	4.77 z-score
GCCTAGCACCGAAAGGGGATGTGCTAAACGTGCTAGGTCTTGATTCGCTTGACGCTGCTG	–	1.8 z-score
GCCTAGCACTATATAGGGAAGTGGGATTCGTGCTAGGTCTTGATTCGCTTGACGCTGCTG	–	4.85 z-score
GCCTAGCACTAAATGAGGAAGTGACAGCTGTGCTAGGTCTTGATTCGCTTGACGCTGCTG	7.57 z-score	–
GCCTAGCACAATGGCAGGAAGTGAAATCAGTGCTAGGTCTTGATTCGCTTGACGCTGCTG	2.15 z-score	–
